Reference: ChEMBL document CHEMBL1961873, “Compounds: GSK PKIS; Assays: Nanosyn kinase panel” (2012)

Tests used:
[1] = molecular target: T1, Serine/threonine-protein kinase D2 (Homo sapiens) (UniProt Q9BZL6); settings: at 1 µM;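 also: mean value of PRKD2 inhibition, from the GSK PKIS screening panel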
T1 sequence (whole entry): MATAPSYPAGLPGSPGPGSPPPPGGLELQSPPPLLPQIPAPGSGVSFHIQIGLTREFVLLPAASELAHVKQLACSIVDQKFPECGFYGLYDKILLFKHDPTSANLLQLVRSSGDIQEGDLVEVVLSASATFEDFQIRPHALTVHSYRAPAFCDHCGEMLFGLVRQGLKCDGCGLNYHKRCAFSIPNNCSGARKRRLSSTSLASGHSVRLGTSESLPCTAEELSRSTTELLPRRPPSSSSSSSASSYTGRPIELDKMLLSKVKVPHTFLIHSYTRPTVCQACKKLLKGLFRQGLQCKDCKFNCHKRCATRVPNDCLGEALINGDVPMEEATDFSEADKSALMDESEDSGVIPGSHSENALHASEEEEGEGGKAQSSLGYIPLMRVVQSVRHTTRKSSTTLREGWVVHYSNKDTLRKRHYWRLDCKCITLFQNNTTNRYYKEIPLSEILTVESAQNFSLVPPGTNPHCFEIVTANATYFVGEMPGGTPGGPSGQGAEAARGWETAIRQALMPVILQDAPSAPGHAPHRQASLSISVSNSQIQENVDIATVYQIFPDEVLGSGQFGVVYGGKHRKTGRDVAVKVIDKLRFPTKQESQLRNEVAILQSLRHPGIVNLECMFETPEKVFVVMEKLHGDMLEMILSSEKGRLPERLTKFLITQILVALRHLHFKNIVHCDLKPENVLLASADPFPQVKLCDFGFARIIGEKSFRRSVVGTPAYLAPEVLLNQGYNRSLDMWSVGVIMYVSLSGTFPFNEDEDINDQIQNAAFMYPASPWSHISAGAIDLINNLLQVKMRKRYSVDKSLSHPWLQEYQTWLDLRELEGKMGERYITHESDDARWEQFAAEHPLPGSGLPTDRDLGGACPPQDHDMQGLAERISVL

[2] = molecular target: T2, Serine/threonine-protein kinase D3 (Homo sapiens) (UniProt O94806); settings: at 0.1 µM
T2 sequence (whole entry): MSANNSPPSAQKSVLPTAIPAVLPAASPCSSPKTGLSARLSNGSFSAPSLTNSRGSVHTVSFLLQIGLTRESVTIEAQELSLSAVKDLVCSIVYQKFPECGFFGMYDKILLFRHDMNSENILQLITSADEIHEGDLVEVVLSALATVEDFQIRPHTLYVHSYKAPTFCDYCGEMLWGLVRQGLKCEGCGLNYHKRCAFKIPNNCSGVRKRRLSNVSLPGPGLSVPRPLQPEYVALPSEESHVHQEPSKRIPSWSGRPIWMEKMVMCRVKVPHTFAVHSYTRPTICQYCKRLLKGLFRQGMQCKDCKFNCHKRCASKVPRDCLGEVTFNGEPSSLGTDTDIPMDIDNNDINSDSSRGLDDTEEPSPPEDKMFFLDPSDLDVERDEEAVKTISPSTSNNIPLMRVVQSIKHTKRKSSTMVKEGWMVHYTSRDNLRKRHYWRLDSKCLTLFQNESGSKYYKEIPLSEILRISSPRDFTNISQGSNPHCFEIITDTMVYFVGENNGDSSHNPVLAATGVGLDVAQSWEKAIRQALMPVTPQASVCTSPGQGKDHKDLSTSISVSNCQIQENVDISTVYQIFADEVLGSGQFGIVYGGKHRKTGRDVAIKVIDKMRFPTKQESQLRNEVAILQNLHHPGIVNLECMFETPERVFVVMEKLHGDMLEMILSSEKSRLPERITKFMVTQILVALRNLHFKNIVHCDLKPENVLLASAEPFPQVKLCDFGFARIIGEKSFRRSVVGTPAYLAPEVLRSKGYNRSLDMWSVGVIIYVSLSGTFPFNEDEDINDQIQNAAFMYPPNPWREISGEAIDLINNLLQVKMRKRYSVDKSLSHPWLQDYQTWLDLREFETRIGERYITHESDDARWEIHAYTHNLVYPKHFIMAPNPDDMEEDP

[3] = molecular target: T2, Serine/threonine-protein kinase D3 (Homo sapiens); settings: at 1 µM
[4] = molecular target: T3, cGMP-dependent protein kinase 1 (Homo sapiens) (UniProt Q13976); settings: at 0.1 µM
T3 sequence (whole entry): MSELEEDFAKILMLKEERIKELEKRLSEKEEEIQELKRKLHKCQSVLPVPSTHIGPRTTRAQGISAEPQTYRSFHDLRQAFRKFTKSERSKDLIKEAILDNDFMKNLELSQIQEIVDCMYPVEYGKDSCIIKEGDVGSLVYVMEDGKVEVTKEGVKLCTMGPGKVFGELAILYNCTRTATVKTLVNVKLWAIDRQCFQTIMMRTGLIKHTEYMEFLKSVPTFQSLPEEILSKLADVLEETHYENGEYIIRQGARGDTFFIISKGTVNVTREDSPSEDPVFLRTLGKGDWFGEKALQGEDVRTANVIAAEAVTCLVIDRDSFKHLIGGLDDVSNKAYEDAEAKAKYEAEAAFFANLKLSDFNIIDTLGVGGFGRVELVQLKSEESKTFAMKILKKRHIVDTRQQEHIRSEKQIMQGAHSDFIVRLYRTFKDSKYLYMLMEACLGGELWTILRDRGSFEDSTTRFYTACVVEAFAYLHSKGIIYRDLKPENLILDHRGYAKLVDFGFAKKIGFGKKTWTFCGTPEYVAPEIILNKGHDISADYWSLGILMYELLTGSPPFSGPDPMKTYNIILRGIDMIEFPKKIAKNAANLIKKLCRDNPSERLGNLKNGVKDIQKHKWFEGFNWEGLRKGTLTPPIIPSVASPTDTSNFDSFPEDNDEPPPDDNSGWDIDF

[5] = molecular target: T3, cGMP-dependent protein kinase 1 (Homo sapiens); settings: at 1 µM
[6] = molecular target: T4, cGMP-dependent protein kinase 2 (Homo sapiens) (UniProt Q13237); settings: at 0.1 µM
T4 sequence (whole entry): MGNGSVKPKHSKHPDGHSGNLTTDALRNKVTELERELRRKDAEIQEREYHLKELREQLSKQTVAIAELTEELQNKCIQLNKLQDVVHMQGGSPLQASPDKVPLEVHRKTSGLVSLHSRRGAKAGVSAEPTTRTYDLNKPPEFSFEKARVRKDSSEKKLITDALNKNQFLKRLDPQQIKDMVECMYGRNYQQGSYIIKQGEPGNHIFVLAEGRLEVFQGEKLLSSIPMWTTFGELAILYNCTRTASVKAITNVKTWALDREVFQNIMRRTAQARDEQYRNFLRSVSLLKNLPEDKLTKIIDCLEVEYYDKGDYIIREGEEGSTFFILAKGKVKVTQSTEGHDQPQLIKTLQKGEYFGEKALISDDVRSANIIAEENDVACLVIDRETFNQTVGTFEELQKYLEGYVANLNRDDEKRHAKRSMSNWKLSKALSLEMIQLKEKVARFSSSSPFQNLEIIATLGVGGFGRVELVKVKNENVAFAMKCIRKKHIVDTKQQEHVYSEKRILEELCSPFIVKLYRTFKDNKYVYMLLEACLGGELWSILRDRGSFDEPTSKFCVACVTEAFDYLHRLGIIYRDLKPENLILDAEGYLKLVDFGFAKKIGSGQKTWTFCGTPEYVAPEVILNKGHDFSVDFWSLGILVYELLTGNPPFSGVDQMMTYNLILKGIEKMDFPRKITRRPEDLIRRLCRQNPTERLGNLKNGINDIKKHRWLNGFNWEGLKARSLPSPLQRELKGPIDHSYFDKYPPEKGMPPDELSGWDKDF

[7] = molecular target: T4, cGMP-dependent protein kinase 2 (Homo sapiens); settings: at 1 µM
[8] = molecular target: T5, cAMP-dependent protein kinase catalytic subunit PRKX (Homo sapiens) (UniProt P51817); settings: at 0.1 µM
T5 sequence (whole entry): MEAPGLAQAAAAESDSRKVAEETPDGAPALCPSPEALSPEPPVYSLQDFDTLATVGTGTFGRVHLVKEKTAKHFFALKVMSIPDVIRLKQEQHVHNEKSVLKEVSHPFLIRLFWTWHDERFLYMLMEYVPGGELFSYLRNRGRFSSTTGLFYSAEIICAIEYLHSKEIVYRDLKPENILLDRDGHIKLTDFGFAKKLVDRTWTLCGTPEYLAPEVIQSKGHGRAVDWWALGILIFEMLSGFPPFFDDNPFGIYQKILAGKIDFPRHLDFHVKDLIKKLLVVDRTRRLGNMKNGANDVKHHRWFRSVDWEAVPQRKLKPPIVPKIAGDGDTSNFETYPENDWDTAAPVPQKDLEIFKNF

[9] = molecular target: T5, cAMP-dependent protein kinase catalytic subunit PRKX (Homo sapiens); settings: at 1 µM
[10] = molecular target: Rho-associated protein kinase 1 (Homo sapiens) (UniProt Q13464); settings: at 0.1 µM;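 also: values are mean percent inhibition of ROCK1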
Rho-associated protein kinase 1 (Homo sapiens), sequence (Q13464 2-1354 limits assumed): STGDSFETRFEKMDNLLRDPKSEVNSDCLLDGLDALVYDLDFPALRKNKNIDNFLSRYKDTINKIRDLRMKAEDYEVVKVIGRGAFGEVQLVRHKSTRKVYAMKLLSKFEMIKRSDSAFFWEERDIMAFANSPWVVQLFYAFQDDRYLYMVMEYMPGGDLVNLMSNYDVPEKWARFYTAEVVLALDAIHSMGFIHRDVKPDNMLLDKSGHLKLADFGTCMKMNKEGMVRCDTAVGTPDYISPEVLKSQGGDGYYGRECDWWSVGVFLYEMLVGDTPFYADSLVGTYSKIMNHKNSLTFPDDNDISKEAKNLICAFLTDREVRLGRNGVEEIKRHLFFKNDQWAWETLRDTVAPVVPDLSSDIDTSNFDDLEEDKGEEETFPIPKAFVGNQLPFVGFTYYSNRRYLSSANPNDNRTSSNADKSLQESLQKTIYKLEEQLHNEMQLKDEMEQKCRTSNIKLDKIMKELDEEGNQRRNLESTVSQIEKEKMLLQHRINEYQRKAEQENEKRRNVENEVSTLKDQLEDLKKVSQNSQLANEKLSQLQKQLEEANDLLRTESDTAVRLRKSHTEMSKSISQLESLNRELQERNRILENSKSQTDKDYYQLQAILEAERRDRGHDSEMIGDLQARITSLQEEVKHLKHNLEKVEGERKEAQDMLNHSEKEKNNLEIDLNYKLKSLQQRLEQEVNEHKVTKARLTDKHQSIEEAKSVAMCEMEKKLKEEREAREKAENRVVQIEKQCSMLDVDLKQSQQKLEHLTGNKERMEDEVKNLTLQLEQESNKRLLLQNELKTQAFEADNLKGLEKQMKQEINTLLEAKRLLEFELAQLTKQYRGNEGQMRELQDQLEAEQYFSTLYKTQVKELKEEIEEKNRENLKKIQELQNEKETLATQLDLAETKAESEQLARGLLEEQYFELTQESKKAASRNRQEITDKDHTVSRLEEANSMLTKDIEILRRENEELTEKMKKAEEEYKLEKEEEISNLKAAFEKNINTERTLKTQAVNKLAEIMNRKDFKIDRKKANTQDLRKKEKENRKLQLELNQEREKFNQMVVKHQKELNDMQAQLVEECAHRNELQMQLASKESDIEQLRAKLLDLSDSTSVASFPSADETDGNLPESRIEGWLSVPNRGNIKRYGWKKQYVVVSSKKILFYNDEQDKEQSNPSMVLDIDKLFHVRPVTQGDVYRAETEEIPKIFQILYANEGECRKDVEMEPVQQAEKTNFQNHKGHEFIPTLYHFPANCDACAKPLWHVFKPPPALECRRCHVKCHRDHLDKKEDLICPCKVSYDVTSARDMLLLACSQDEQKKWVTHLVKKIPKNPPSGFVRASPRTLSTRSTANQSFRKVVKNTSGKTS

| SMILES | inhibition [1] [%] | inhibition [2] [%] | inhibition [3] [%] | inhibition [4] [%] | inhibition [5] [%] | inhibition [6] [%] | inhibition [7] [%] | inhibition [8] [%] | inhibition [9] [%] | inhibition [10] [%] |
| --- | --- | --- | --- | --- | --- | --- | --- | --- | --- | --- |
| O=C(Nc1n[nH]c2nc(-c3ccco3)c(Br)cc12)C1CC1 | 5.03 | 3.1 | 4.81 | 2.39 | 3.36 | 1.15 | 1.85 | 1.8 | -0.27 | 0.16 |
| CC1=C(C(=O)Nc2ccc3[nH]ncc3c2)C(c2ccc(F)cc2)NC(=O)N1 (centres undefined) | 8.48 | 3.46 | 7.95 | 4.58 | 20.1 | 1.73 | 12.6 | 12.7 | 53.4 |  |
| CCN1CCC(CC(=O)Nc2n[nH]c3nc(-c4cccs4)c(Br)cc23)CC1 | -1.32 | -2.16 | -0.88 | -1.47 | -0.36 | -0.23 | 1.17 | -0.98 | 0.48 | 0.12 |
| COc1cc2ncn(-c3cc(OCc4ccccc4C(F)(F)F)c(C(N)=O)s3)c2cc1OC | -1.87 | 0.67 | -0.49 | 2.93 | 0.86 | 1.68 | 1.12 | 1.89 | 2.8 | 1.68 |
| NC(=O)c1cccc(Nc2nccc(Nc3cccc4[nH]ncc34)n2)c1 | 5 | -3.05 | 4.5 | -0.53 | 5.24 | 0.86 | 7.93 | 7.81 | 9.23 | 0.94 |
| CCn1c(-c2nonc2N)nc2ccncc21 | 3.25 | 0.84 | 2.17 | 0.57 | 3.36 | 2.12 | 8.39 | 0.91 | -1.6 | 1.94 |
| COc1cc(C=NNc2ncnc3c2cnn3-c2ccccc2)ccc1O | 2.86 | 2.52 | 3 | 1.67 | 1.52 | 2.05 | 4.06 | 1.55 | 1.36 | 0.41 |
| Fc1cccc(COc2ccc(Nc3ncnc4cc(-c5ccc[nH]5)sc34)cc2Cl)c1 | -2.9 | -1.25 | -2.13 | 3.64 | 4.28 | 2.82 | 2.46 | 2 | 3.5 | 0.2 |
| N#Cc1c(NC(=O)c2cccc3ccccc23)sc2c1CCCC2 | 2.96 | 4.61 | 4.09 | 3.4 | 3.28 | 1.51 | 3.5 | 2.34 | 1.92 | 0.98 |
| [O-][S+]1CCN(Cc2ccc(-c3ccc4ncnc(Nc5ccc(OCc6ccccc6)c(F)c5)c4c3)o2)CC1 | 4.32 | 2.88 | 3.26 | 1.05 | 3.37 | 0.25 | 2.79 | 0.09 | -1.73 | -0.61 |
| COc1ccc(COc2ccc(Cc3cnc(N)nc3N)cc2OC)cc1 | 4.2 | 0.01 | 2.56 | 4.15 | 3.2 | 2.89 | 3.2 | 2.09 | 1.07 | 2.35 |
| CS(=O)(=O)CCNCc1ccc(-c2ccc3ncnc(Nc4ccc(OCc5ccccc5)c(Cl)c4)c3c2)o1 | -0.61 | -0.81 | -0.48 | 1.06 | 2 | 0.55 | 1.26 | 0.78 | 0.52 | 1.32 |
| COC(=O)Nc1nc2cc(Oc3cccc(NC(=O)Nc4cc(C(F)(F)F)ccc4F)c3)ccc2[nH]1 | 1.8 | 0.2 | 2.71 | 2.33 | 2.11 | 1.2 | 6.47 | 0.81 | 2.2 | -0.55 |
| CC1=C(C(=O)Nc2ccc3[nH]ncc3c2)C(c2ccc(Cl)c(Cl)c2)CC(=O)N1 (centres undefined) | 5.98 | 1.11 | 9.26 | 10.1 | 50 | 5.19 | 34.7 | 14.8 | 59.2 | 68.6 |
| CS(=O)(=O)CCN(CC#N)Cc1ccc(-c2ccc3ncnc(Nc4ccc(OCc5cccc(F)c5)c(Cl)c4)c3c2)o1 | -4.76 | -2.15 | -3.08 | 2.42 | 3.06 | 0.52 | 0.66 | 1.58 | 1.54 | 0.99 |
| Cc1nnc(-c2ccc(C)c(-c3ccc(C(=O)Nc4cccc(C#N)c4)cc3)c2)o1 | 3.13 | 2.37 | 3.16 | 0.21 | 2.16 | 1.21 | 3.35 | 0.63 | 1.68 | -0.21 |
| Fc1cccc(COc2ccc(Nc3ncnc4sc(-c5cccs5)cc34)cc2Cl)c1 | -1.2 | -0.65 | -0.35 | 1.57 | 1.96 | 0.03 | 0.73 | 0.64 | 0.87 | 1.73 |
